The text below walks through data of PubChem BioAssay (NCI).

Common to all, as to assay: NCI-60 one-dose screen, 48 h (100 = growth as untreated, 0 = no growth, -100 = all killed)
Details in all cases: 10 µM unless noted

The test system of experiment [1] is DU-145 prostate.
The subject of experiment [2] is MALME-3M melanoma.
Experiment [3] concerns MDA-MB-231 breast.
For experiment [4], the system named is RXF 393 renal.
Experiment [5] has as its system SF-268 CNS.
Experiment [6] relates to SF-295 CNS.
For experiment [7], the system named is SF-539 CNS.
Experiment [8] has as its system UACC-257 melanoma.
Experiment [9] concerns M14 melanoma.

This is part of a sample that, as a whole, favours compounds with a hit. Of some 83,000 tested, about 20% had one in any assay.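 Results are percent growth after 48 hours of single-concentration exposure. 100 means growth as in untreated cells, lower positive values show inhibition; negative values down to -100 show cell death.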 Values without a mark were called inactive. Activity calls are given as the source filed them. How the source made its calls: active means growth percent below 10; inactive means the rest.

`O=C1c2ccccc2C(=O)c2c([N+](=O)[O-])ccc(Cl)c21`: the growth in experiment [1] was 101%; in experiment [2], 116%; in experiment [3], 103%; in [4] it was 94.3%; in [5], 87.4%; in experiment [6], 116%. Also, the growth in [7] is 99.1%; in [8], 96.2%; in experiment [9], 108%.
Take `CC[C@]12C=CCN3CC[C@@]4(c5cc(NC(=O)CCC(=O)O[C@H]6CC[C@H]7[C@@H]8CCC9=CC(=O)CC[C@@H]9[C@H]8CC[C@]67C)c(OC)cc5N(C)[C@H]4[C@@](O)(C(=O)OC)[C@@H]1OC(C)=O)[C@@H]32`: the growth in [1] was 82.2%; in [2], 98.9%; in [3] it was 68.5%; in experiment [4], 82.7%; in experiment [5] it was 74.4%; in [6] it was 86.3%. Further, the growth is 94.8% in experiment [7], 76.2% in experiment [8] and 77.1% in experiment [9].
For `NS(=O)(=O)c1ccc(CCn2c(SCC(=O)c3ccc(Cl)cc3)nc3ccccc3c2=O)cc1`, the growth in experiment [1] was 102%; in experiment [2], 96.4%; in experiment [3], 95.5%; in [4], 111%; in [5], 100%; in experiment [6], 103%. Also, the growth in experiment [7] was 94.2%; in experiment [8], 111%; in experiment [9], 104%.
For `COc1ccc2c(c1)oc1c(C)c3c(c(C)c12)C(=O)N(CCN1CCOCC1)C3=O`, the growth in [1] was 107%; in [2] it was 100%; in [3], 86.2%; in experiment [4], 93.9%; in experiment [5], 99.5%; in [6] it was 110%. Moreover, the growth in [7] is 100%; in experiment [8] it was 93.8%; in experiment [9], 104%.
Take `COc1cc(CC(=O)n2ncc3ccc(N)cc32)cc(OC)c1OC`: the growth was 105% in [1]; 85.7% in experiment [2]; 79.2% in experiment [3]; 108% in experiment [4]; 93.5% in [5]; 91.3% in experiment [6]. Besides, the growth in experiment [7] was 88.4%; in experiment [8], 105%; in experiment [9], 102%.
With `CCN(c1ccccc1)S(=O)(=O)c1cc([N+](=O)[O-])ccc1Cl`, the growth in experiment [1] is 94%; in experiment [2] it was 67.6%; in [3], 56.3%; in [4] it was 40.7%; in experiment [5], 77.4%; in experiment [6], 110%. Besides, the growth in [7] was 36.2%; in experiment [8] it was 64.6%; in experiment [9] it was 70.9%.
As for `O=C1Nc2cc(Cl)ccc2/C1=C\c1c(-c2ccc(F)cc2)nc2ccccn12`, the growth was -17.9% (active) in experiment [1]; 41.4% in [2]; 50.3% in [3]; -23.8% (active) in experiment [4]; 20% in [5]; -58.2% (active) in experiment [6]. Further, the growth is -26.4% (active) in [7], 68.7% in experiment [8] and -10.8% (active) in experiment [9].
On to `Cc1ccc(C(=O)/C(=C/c2ccc([N+](=O)[O-])cc2)SCc2ccc(Cl)cc2)cc1`, for which the growth was 86.9% in [1]; 83.3% in experiment [2]; 83.8% in [3]; 95.4% in experiment [4]; 69.8% in [5]; 83.3% in experiment [6]. For the same molecule, the results for the growth in experiment [7], in [8] and in [9] were 112%, 83% and 74.6%, respectively.
On to `CCNc1nc2cc(Nc3ccnc4cc(Cl)ccc34)ccc2o1`, for which the growth is 86.2% in experiment [1]; 91.7% in [2]; 64.3% in [3]; 66.5% in experiment [4]; 81.1% in experiment [5]; 55.2% in [6]. The growth is 65.9% in [7], 83.5% in experiment [8] and 61% in experiment [9].
Take `C[C@@H](Nc1ncnc2ccc(-c3cnc(N)nc3)cc12)c1ccc(F)cc1`: the growth in [1] was 47.9%; in [2], 85.2%; in experiment [3] it was 59.6%; in experiment [4], 34.7%; in experiment [5], 64.1%; in experiment [6] it was 81.7%. For the same molecule, the growth was 95.3% in experiment [7], 94.8% in experiment [8] and 82.7% in experiment [9].
`Nc1c(S(=O)(=O)O)cc2c3c(cccc13)C(=O)OC2=O`: the growth in experiment [1] is 140%; in [2], 112%; in experiment [3], 103%; in experiment [4], 131%; in experiment [5], 109%; in [6], 117%. Also, the growth in experiment [7] is 100%; in experiment [8] it was 78.8%; in experiment [9], 102%.
Regarding `CC(=O)Oc1ccc(/C=N/NC(N)=S)nc1`, the growth was 81.5% in experiment [1]; 97.8% in experiment [2]; 87.1% in experiment [3]; 34.7% in [4]; 66.5% in experiment [5]; 104% in experiment [6]. For the same molecule, the results for the growth in [7], in experiment [8] and in experiment [9] were 20.4%, 81.4% and 58.2%, respectively.
`COc1ccc(-c2cnc3c(-c4cccc5cnccc45)cnn3c2)cc1`: the growth in [1] is 69.9%; in experiment [2], 45%; in experiment [3], 37.8%; in [4] it was 48.7%; in experiment [5], 92.7%; in experiment [6] it was 62.5%. The growth in experiment [7] was 2.09% (active); in [8] it was 88.7%; in experiment [9], 74.5%.
